# Results published in PubChem BioAssay AID493179 (National Center for Advancing Translational Sciences (NCATS), 2011).
# Inconclusive results are not listed. Active and inactive are the calls of the source. Calls follow the shape of the dose curve; as a rule, active = well fitted inhibition curve with a large enough effect; inconclusive = small, poorly fitted or top-dose-only effect; inactive = flat fitted curve, though single readings scatter.
# Experiment: Secondary Assay for General miRNAs Modulators and/or Inhibitors/Activators of miR-21: miR-30 Firefly Luciferase Assay for second round cherrypicks
# Details: HeLa miR-30 FLuc reporter, luminescence, 48 h
# Excerpt: MLPCN Grant: 1 R21 NS059478-01 Assay Provider: Qihong Huang, The Wistar Institute NCGC Assay Overview: MicroRNAs (miRNAs) are endogenously encoded small (~20-25 nucleotides), nonprotein-coding RNAs that are involved in post-transcriptional repression of target messenger RNAs (mRNAs) (Le and Hannon, 2004). Estimated to be involved in the regulation of 30% of all protein-coding mRNAs (Filipowicz et al., 2008), miRNAs play a significant role in many biological processes including cellular differentiation and tissue development (Ghildiyal and Zamore, 2009). […] Compounds active in the miR-21 FLuc assay were clustered using Leadscope and active chemical series were prioritized based on chemical properties, potential for medicinal chemistry optimization, and SAR. Within each chemical series, representative compounds were re-acquired to test for activity in a secondary assay based on the quality of their CRC, efficacy, and potency. […]
# NCGC Assay Protocol Summary: Reagents: HeLa cells stably expressing firefly luciferase (FLuc) under the control of a CMV promoter (upstream) and a miR-30 binding sequence directly downstream of the gene. […] After a 15 minute incubation to allow for cell lysis, luciferase activity was measured using a ViewLux CCD imager (PerkinElmer), with an average exposure time of 2-12 seconds. […]
structure (smiles),measurement,value
O=c1c2ccccc2nc(Cc2ccccc2)n1-c1ccccc1,Potency,20 µM (active)
